Test [1] is described as follows: kinase inhibitors against Plasmodium liver-stage infection, cell-based, known kinase inhibitor set, luminescence, hepatoma host viability (AID 624392).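 Further: infected cells incubated roughly two days before readout.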 The note with it: Plasmodium liver stage in hepatoma cells, luciferase luminescence, concentration not given here; liver cell % of control: measured here: host liver cell viability; parasite % of control: stronger effect = lower value.

A short description of test [2]: modulators of glucocorticoid suppression of NF-kB, cell-based, luciferase, IL-1B stimulus, dexamethasone (AID 624486).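 On percent of negative control (+Dex): 100% = mean signal of vehicle control wells on the plate.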 The note with it: NF-kB luciferase reporter, IL-1B + dexamethasone, luminescence; percent of negative control (+Dex): actives lie on both sides, concentration not given here; z-score: measured here: IL-1B alone, no Dex. (In a reporter assay the amount or activity of a reporter protein is the signal.)

A short description of test [3]: kinase inhibitors altering Pseudomonas killing of worms, whole organism (AID 651566).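 Further: tested at 14 µM; sign flipped so higher z means a lower ratio.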 The note with it: C. elegans killed by P. aeruginosa, survival ratio.
Test [4] can be described thus: activators of macrophage pro-inflammatory response, cell-based, murine, luminescence (AID 652131). The note with it: murine macrophage pro-inflammatory reporter, stronger effect = higher value.
The target of test [5] is Cellular tumor antigen p53 (Homo sapiens) (UniProt P04637). In words: kinase inhibitors altering GFP-p53 stability in HPV16-positive cells, imaging, known kinase inhibitor set, EGFP/DsRed ratio (AID 1053116).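 Further: cells exposed to compounds for 24 h at 37 °C before reading.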 The note with it: stronger effect = higher value; EGFP object count: measured here: GFP-p53 positive objects count.
Sequence of Cellular tumor antigen p53 (Homo sapiens) (P04637 whole entry, looked up): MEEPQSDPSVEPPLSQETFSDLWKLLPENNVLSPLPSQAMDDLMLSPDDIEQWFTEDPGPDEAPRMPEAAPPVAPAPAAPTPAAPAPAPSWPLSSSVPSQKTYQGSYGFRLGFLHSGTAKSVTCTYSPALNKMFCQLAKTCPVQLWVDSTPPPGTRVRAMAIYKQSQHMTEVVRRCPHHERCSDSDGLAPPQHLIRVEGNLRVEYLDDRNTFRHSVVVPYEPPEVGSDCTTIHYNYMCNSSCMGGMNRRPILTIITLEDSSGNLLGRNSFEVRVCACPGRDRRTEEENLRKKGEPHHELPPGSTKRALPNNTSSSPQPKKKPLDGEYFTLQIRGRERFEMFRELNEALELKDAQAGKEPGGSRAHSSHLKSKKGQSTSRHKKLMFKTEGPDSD
Test [6] in a line: IRF3 reporter activation in THP-1 macrophages, cell-based, PMA-stimulated THP-1, luminescence (AID 1053176). The note with it: PMA-differentiated THP-1, IRF3 reporter luminescence; stronger effect = higher value.
A short description of test [7]: survival rescue of mitochondrial mutant cells in low glucose, primary screen, MELAS cybrids, Rieske KO mouse fibroblasts, CellTiter-Glo (AID 1508586;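 active means mean z-score across replicates of 1.96 or higher in either the MELAS or the Rieske mutant cell line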;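 further: z relative to plate mean and SD of compound and empty wells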). (In general: ATP-based viability assays read luminescence as a measure of living cells.)
The mark [8] stands for this setting: MELAS cybrid survival, CellTiter-Glo 48 h, stronger effect = higher value.
The mark [9] stands for this setting: Rieske KO mouse fibroblast survival, CellTiter-Glo 72 h.

Active and inactive are the calls of the source. Unless noted, how the calls were made is not given here.

For the molecule `COc1ccc(CNC(=O)c2ccc(-c3cc(-c4nnc(C)o4)ccc3C)cc2)cc1`, the liver cell % of control in test [1] came out at 172%. The parasite % of control in test [1] is 67.1% (inactive). Besides, the percent of negative control (+Dex) in test [2] was 102% (inactive). Besides, the z-score in test [2] was 0.42; in test [3], 1.23 (inactive); in test [4], -0.363 (inactive); in test [7] (setting [8]) it was -0.23 (inactive); in test [7] (setting [9]), -0.248. For the same molecule, the EGFP object count in test [5] is 3. The EGFP/DsRed ratio in test [5] is 0.129 (inactive). Moreover, in test [6], the fraction signal was -0.008 (inactive).

On to `CNC(=O)c1cncc(/C=C/c2c(Cl)cccc2Cl)c1`, for which the liver cell % of control in test [1] was 138%. The parasite % of control in test [1] is 48.1% (inactive). For the same molecule, the percent of negative control (+Dex) in test [2] was 92% (inactive). In addition, the z-score in test [2] is 0.3; in test [3], 0.1 (inactive); in test [4], 0.203 (inactive); in test [7] (setting [8]), 0.726 (inactive); in test [7] (setting [9]) it was 0.293. Besides, in test [5], the EGFP object count was determined as 5.5. For the same molecule, the EGFP/DsRed ratio in test [5] is 0.562 (inactive). The fraction signal in test [6] is -0.0025 (inactive).

For `Nc1nccc(C#Cc2cncnc2Nc2ccc(OCc3cccc(F)c3)c(Cl)c2)n1`, in test [1], the liver cell % of control was 107%. In addition, the parasite % of control in test [1] is 81.2% (inactive). In addition, the percent of negative control (+Dex) in test [2] was 83.5% (inactive). The z-score is -0.655 in test [2]; 0.82 (inactive) in test [3]; -1.19 (inactive) in test [4]; -0.936 (inactive) in test [7] (setting [8]); 0.011 in test [7] (setting [9]). For the same molecule, the EGFP object count in test [5] was 313. For the same molecule, the EGFP/DsRed ratio in test [5] was 1.99 (active). Besides, the fraction signal in test [6] is -0.0105 (inactive).

Take `CNC(=O)c1ncccc1Nc1nc(Nc2cc3c(cc2OC)CCCN3C(=O)CN(C)C)nc2[nH]ccc12`: the liver cell % of control in test [1] is 91.6%. In addition, the parasite % of control in test [1] was 670% (inactive). Besides, the percent of negative control (+Dex) in test [2] is 99.5% (inactive). Moreover, the z-score in test [2] was 0.22; in test [3], 0.02 (inactive); in test [4], 0.337 (inactive); in test [7] (setting [8]) it was 6.01 (active); in test [7] (setting [9]), 11.9. Also, the EGFP object count in test [5] is 3. Besides, the EGFP/DsRed ratio in test [5] was 0.0957 (inactive). The fraction signal in test [6] was -0.01 (inactive).

In the case of `COc1cc(/C=N/Nc2ncnc3[nH]ncc23)ccc1O`, the liver cell % of control in test [1] amounted to 81.7%. For the same molecule, the parasite % of control in test [1] was 96.9% (inactive). In test [2], the percent of negative control (+Dex) was 87.5% (inactive). The z-score was -0.055 in test [2]; 0.42 (inactive) in test [3]; -0.354 (inactive) in test [4]; 0.451 (inactive) in test [7] (setting [8]); -0.093 in test [7] (setting [9]). In addition, in test [5], the EGFP object count is 2.5. Also, in test [5], the EGFP/DsRed ratio was 0.119 (inactive). In addition, in test [6], the fraction signal was 0.001 (inactive).

As for `Oc1cccc(-c2nc(-c3ccccc3)[nH]c2-c2ccncc2)c1`, the liver cell % of control in test [1] amounted to 111%. For the same molecule, the parasite % of control in test [1] was 13.2% (active). The percent of negative control (+Dex) in test [2] was 124% (inactive). Further, the z-score in test [2] is 1.75; in test [3] it was 0.81 (inactive); in test [4] it was 1.63 (inactive); in test [7] (setting [8]), -0.947 (inactive); in test [7] (setting [9]) it was -0.653. The EGFP object count in test [5] turned out to be 2.5. Also, in test [5], the EGFP/DsRed ratio is 0.0183 (inactive). For the same molecule, the fraction signal in test [6] is 0.0025 (inactive).

`COc1ccc2ncn(-c3cc(O[C@H](C)c4ccccc4C(F)(F)F)c(C(N)=O)s3)c2c1` returned a liver cell % of control in test [1] of 75.6%. In addition, the parasite % of control in test [1] is 88.3% (inactive). The percent of negative control (+Dex) in test [2] is 75% (inactive). The z-score in test [2] was -2.76; in test [3], 0.355 (inactive); in test [4] it was -1.54 (inactive); in test [7] (setting [8]) it was -0.00963 (inactive); in test [7] (setting [9]), 0.29. The EGFP object count in test [5] came out at 7.5. Also, the EGFP/DsRed ratio in test [5] was 0.176 (inactive). In addition, in test [6], the fraction signal is 0.0035 (inactive).

On to `Clc1ccc(-c2nn3ncccc3c2-c2ccnc(Nc3ccccc3)n2)cc1`, for which, in test [1], the liver cell % of control is 149%. For the same molecule, the parasite % of control in test [1] is 29.7% (inactive). Moreover, the percent of negative control (+Dex) in test [2] is 84% (inactive). Moreover, the z-score in test [2] is -0.705; in test [3] it was 0.79 (inactive); in test [4], 0.464 (inactive); in test [7] (setting [8]) it was 0.298 (inactive); in test [7] (setting [9]), -0.499. Moreover, the EGFP object count in test [5] stood at 4. In test [5], the EGFP/DsRed ratio is 0.304 (inactive). The fraction signal in test [6] is -0.004 (inactive).

With `CCn1c(-c2nonc2N)nc2c(C#CC(C)(C)O)nc(CN3CCCC3)cc21`, in test [1], the liver cell % of control came to 107%. Further, the parasite % of control in test [1] is 162% (inactive). Also, in test [2], the percent of negative control (+Dex) was 85.5% (inactive). The z-score in test [2] was -0.04; in test [3], -0.175 (inactive); in test [4] it was 0.541 (inactive); in test [7] (setting [8]), -0.869 (inactive); in test [7] (setting [9]), 0.697. The EGFP object count in test [5] stood at 4. For the same molecule, the EGFP/DsRed ratio in test [5] is 0.0701 (inactive). In test [6], the fraction signal is 0.0045 (inactive).

On to `CN(C)CCCn1c(-c2nonc2N)nc2cnccc21`, for which the liver cell % of control in test [1] worked out at 105%. In addition, in test [1], the parasite % of control was 124% (inactive). Besides, in test [2], the percent of negative control (+Dex) was 91% (inactive). For the same molecule, the z-score in test [2] was 0.395; in test [3], 0.105 (inactive); in test [4] it was -0.067 (inactive); in test [7] (setting [8]), -0.855 (inactive); in test [7] (setting [9]) it was -0.298. For the same molecule, the EGFP object count in test [5] was 3.5. The EGFP/DsRed ratio in test [5] is 0.0389 (inactive). The fraction signal in test [6] is -0.0015 (inactive).

As for `CCS(=O)(=O)c1ccc(OC)c(Nc2ncc(-c3cccc(-c4ccccc4F)c3)o2)c1`, the liver cell % of control in test [1] was 111%. Further, in test [1], the parasite % of control is 98.4% (inactive). The percent of negative control (+Dex) in test [2] is 88% (inactive). Further, the z-score in test [2] is 0.785; in test [3], -0.07 (inactive); in test [4], -0.851 (inactive); in test [7] (setting [8]), 2.02 (active); in test [7] (setting [9]) it was -0.444. Also, the EGFP object count in test [5] was 3.5. In addition, the EGFP/DsRed ratio in test [5] is 0.511 (inactive). For the same molecule, the fraction signal in test [6] is 0.0015 (inactive).

For the molecule `Cc1ccc2[nH]c(O)c(N=Nc3ccc(S(N)(=O)=O)cc3)c2c1`, the liver cell % of control in test [1] was determined as 164%. Besides, the parasite % of control in test [1] is 128% (inactive). In addition, the percent of negative control (+Dex) in test [2] is 102% (inactive). For the same molecule, the z-score in test [2] is 0.885; in test [3] it was -0.295 (inactive); in test [4] it was -0.079 (inactive); in test [7] (setting [8]), -0.101 (inactive); in test [7] (setting [9]) it was -0.00523. In addition, the EGFP object count in test [5] turned out to be 5. Besides, the EGFP/DsRed ratio in test [5] was 0.439 (inactive). The fraction signal in test [6] was -0.0055 (inactive).

In turn, `CCc1cccc(CC)c1/C=C/c1cncc(C(=O)NC)c1` displayed a liver cell % of control in test [1] of 170%. Further, the parasite % of control in test [1] is 99.3% (inactive). Also, the percent of negative control (+Dex) in test [2] is 81% (inactive). Further, the z-score is -0.295 in test [2]; -0.265 (inactive) in test [3]; 0.127 (inactive) in test [4]; 1.32 (inactive) in test [7] (setting [8]); -0.269 in test [7] (setting [9]). In test [5], the EGFP object count worked out at 4.5. In addition, the EGFP/DsRed ratio in test [5] was 0.156 (inactive). For the same molecule, the fraction signal in test [6] is -0.0125 (inactive).

With `CN(C)CCOc1ccc(-c2cc(-c3ccc4c(c3)CC/C4=N/O)c(-c3ccncc3)o2)cc1`, the liver cell % of control in test [1] is 77.4%. In addition, in test [1], the parasite % of control was 441% (inactive). Moreover, the percent of negative control (+Dex) in test [2] was 130% (inactive). The z-score in test [2] was 0.59; in test [3] it was 0.205 (inactive); in test [4], -0.386 (inactive); in test [7] (setting [8]), 0.463 (inactive); in test [7] (setting [9]), -0.429. Besides, in test [5], the EGFP object count stood at 48. For the same molecule, the EGFP/DsRed ratio in test [5] was 1.74 (active). Also, the fraction signal in test [6] was 0.045 (inactive).

Source of the values: PubChem BioAssay.
